Measured values as given in PubChem BioAssay AID488853 (National Center for Advancing Translational Sciences (NCATS), 2010).
Activity calls are given as the source filed them. Calls follow the shape of the dose curve; as a rule, active = well fitted curve in the direction sought with a large enough effect; inconclusive = small, poorly fitted or top-dose-only effect, or another doubt; inactive = no such curve, though single readings can be large or run the other way.

These compounds were tested against Lysosomal acid glucosylceramidase (Homo sapiens) (UniProt P04062) (assay: qHTS Assay for Inhibitors and Activators of N370S glucocerebrosidase as a Potential Chaperone Treatment of Gaucher Disease: Activity in Non-Mutant Spleen Using Alternate Substrate Confirmation for Probe SAR). Conditions: human spleen homogenate, resorufin-glucoside fluorescence, 40 min; series mostly up to 57.5 µM.
From the text: NIH Chemical Genomics Center [NCGC] NIH Molecular Libraries Probe Production Centers Network [MLPCN] MLPCN Grant: MH086442-01 Assay Submitter (PI): Wei Zheng Glucocerebrosidase (GC) catalyzes the hydrolysis of beta-glucocerebroside to glucose and ceramide in lysosomes. Mutations in the glucocerebrosidase gene result in Gaucher disease, an autosomal recessive lysosomal storage disorder. Many of the mutations encountered in patients with Gaucher disease are missense alterations that may cause misfolding, decreased stability and/or mistrafficking of this lysosomal protein. […] These inhibitors include iminosugar analogs and three non-iminosugar inhibitors identified from a previous HTS of 62,000 compounds with the wild type recombinant enzyme. However, the enhancement of enzyme activity by the chaperone action of an enzyme inhibitor must be balanced against the direct inhibition of the enzyme. An enzyme activator could also function as a chaperone by binding to the enzyme and helping to correct its misfolding and mistrafficking. While activators for GC have not yet been identified, they may have better therapeutic potential than inhibitors. Therefore the discovery and development of chemical activators may provide a new strategy for the chaperone therapy. We have optimized a new assay using N370S mutant GC derived from the spleen of a Gaucher patient. […] In addition, the MLPCN compound library has expanded, which increases the chance of finding new and better probes. This confirmation assay tests for compound activity in spleen homogenate containing wildtype enzyme using an alternate resorufin-based substrate.
NCGC Assay Protocol Summary: This is a fluorogenic enzyme assay with resorufin-beta-D-glucopyranoside as the substrate and wildtype glucocerebrosidase from human spleen homogenate as the enzyme preparation. Upon the hydrolysis of this fluorogenic substrate, the resulting product, […] which can be detected by a standard fluorescence plate reader. Data were normalized to the controls for basal activity (without enzyme) and 100% activity (with enzyme). The AC50 values were determined from concentration-response data modeled with the standard Hill equation. Assay buffer: 50 mM citric acid (titrated with potassium phosphate to pH 5.0), 100 mM potassium chloride, 10 mM sodium chloride, 1 mM magnesium chloride, 0.01% Tween-20. 1536-well assay protocol: (1) Add 2 ul/well of spleen homogenate (27 ug final) (2) Add 23 nL compounds in DMSO solution. The final titration was 0.5 nM to 58 uM. (3) Add 2 ul of substrate (1 mM final) (4) Incubate at 37C for 40 min. (5) Add 2 ul stop solution (1M NaOH and 1M Glycine mixture, pH 10) (6) Detect the assay plate in a ViewLux plate reader (PerkinElmer) with Ex=365 nm and Em=440nm. Keywords: Glucocerebrosidase, beta-glucosidase, Gaucher Disease, pharmacological chaperone, chaperone therapy, high throughput screening, glucocerebrosidase inhibitor, MLSMR, MLSCN, NIH Roadmap, qHTS and NCGC

Chain of Lysosomal acid glucosylceramidase (Homo sapiens) (P04062 whole entry, looked up): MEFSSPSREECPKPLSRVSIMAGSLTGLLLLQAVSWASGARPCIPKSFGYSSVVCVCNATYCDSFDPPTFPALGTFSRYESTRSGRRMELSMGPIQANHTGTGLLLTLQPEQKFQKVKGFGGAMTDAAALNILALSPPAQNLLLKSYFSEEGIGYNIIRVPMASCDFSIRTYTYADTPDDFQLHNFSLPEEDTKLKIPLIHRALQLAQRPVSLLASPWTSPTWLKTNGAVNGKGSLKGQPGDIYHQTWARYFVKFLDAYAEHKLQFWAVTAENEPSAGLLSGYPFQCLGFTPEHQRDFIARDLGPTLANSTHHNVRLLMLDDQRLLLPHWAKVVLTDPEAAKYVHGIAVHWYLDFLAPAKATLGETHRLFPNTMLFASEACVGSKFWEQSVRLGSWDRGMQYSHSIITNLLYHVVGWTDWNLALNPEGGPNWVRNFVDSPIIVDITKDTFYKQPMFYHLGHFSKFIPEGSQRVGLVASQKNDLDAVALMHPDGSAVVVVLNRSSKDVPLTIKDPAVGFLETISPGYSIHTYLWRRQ

outcome, inactive:
COc1ccc(NC(=O)c2cnn3c(C)cc(C)nc23)cc1Cl
Cc1cc(C)n2ncc(C(=O)Nc3ccc(C(C)(C)C)cc3)c2n1
Cc1cc(C)n2ncc(C(=O)N3CCCC3)c2n1
Cc1cc(C)n2ncc(C(=O)Nc3ccc(C)c(C)c3)c2n1
COc1ccc(NC(=O)c2cnn3c(C)cc(C)nc23)cc1OC
Cc1cc(C)n2ncc(C(=O)NC(C)C)c2n1
O=C(Nc1cnn(Cc2ccc(F)cc2)c1)c1cnn2c(C(F)F)cc(-c3ccccc3)nc12
CCc1ccc(NC(=O)c2cnn3c(C)cc(C)nc23)cc1
CC(=O)c1cccc(NC(=O)c2cnn3c(C)cc(C)nc23)c1
Cc1cc(C)n2ncc(C(=O)Nc3ccc4c(c3)OCCO4)c2n1
Cc1ccc(NC(=O)c2cnn3c(C)cc(C)nc23)cc1
Cc1cc(C)n2ncc(C(=O)Nc3ccncc3)c2n1
Cc1cc(C)n2ncc(C(=O)Nc3ccc(S(C)(=O)=O)cc3)c2n1
Cc1cc(C)n2ncc(C(=O)NC3CCCCC3)c2n1
Cc1ccc(NC(=O)c2cnn3c(C)cc(C)nc23)c(C)c1
Cc1cc(C)n2ncc(C(=O)Nc3cccc(C#N)c3)c2n1
Cc1cc(C)n2ncc(C(=O)NCc3ccco3)c2n1
Cc1cc(C)n2ncc(C(=O)Nc3ccccc3C)c2n1
CC(=O)Nc1ccc(NC(=O)c2cnn3c(C)cc(C)nc23)cc1
CC(=O)Nc1ccccc1NC(=O)c1cnn2c(C)cc(C)nc12
Cc1cc(C)n2ncc(C(=O)Nc3ccc(C(F)(F)F)cc3)c2n1
Cc1cc(C)n2ncc(C(=O)NCC(C)C)c2n1
CC(=O)c1ccc(NC(=O)c2cnn3c(C)cc(C)nc23)cc1
COc1cc(NC(=O)c2cnn3c(C)cc(C)nc23)cc(OC)c1OC
C#Cc1ccc(NC(=O)c2cnn3c(C)cc(C)nc23)cc1
CNC(=O)c1cnn2c(C)cc(C)nc12
Cc1cc(C)n2ncc(C(=O)NC3CCC(C(C)(C)C)CC3)c2n1 (configuration not stated)
COc1ccc(NC(=O)c2cnn3c(C)cc(C)nc23)cc1
Cc1cccc(NC(=O)c2cnn3c(C)cc(C)nc23)c1
COc1ccc(NC(=O)c2cnn3c(C)cc(C)nc23)cc1F
Cc1cc(C)n2ncc(C(=O)Nc3ccc(C#N)cc3)c2n1
Cc1cc(C)n2ncc(C(=O)Nc3ccccc3)c2n1
Cc1cc(C)n2ncc(C(=O)Nc3ccc4c(c3)CCC4)c2n1
Cc1cc(C)n2ncc(C(=O)Nc3ccc(Br)cc3)c2n1
Cc1cc(C)n2ncc(C(=O)NCc3ccccc3)c2n1
Cc1cc(C)n2ncc(C(=O)Nc3ccc4c(c3)OCO4)c2n1
Cc1cc(C)n2ncc(C(=O)Nc3cccc(C(F)(F)F)c3)c2n1
